FadD28 FP inh: blocks FadD28 binding to the bisubstrate probe; fluorescence polarization; 360,000 compounds, 0.22% hits; AID 588549; inhibition, % at 12.5 µM; in the data active = inhibition above about 8.5%, passing the limit was not always enough
PrP UTR inh: inhibition of PrP 5' UTR reporter expression; cell-based PrP 5' UTR mRNA reporter, plate reader; inhibition, % (test concentration not listed); 340,000 compounds, 0.35% hits; in the data active = inhibition above about 52%; also: 0 = median of the neutral control wells
Vc quorum ag-1: induces V. cholerae light production without autoinducers | V. cholerae BH1578 lux reporter, luminescence, 6 h | activation, % at 18.7 µM | 350,000 compounds, 0.16% hits | AID 588436; in the data active = activation mostly above about 9.7%, no sharp cut-off
Rv3671c inh: Rv3671c (M. tuberculosis) protease inhibition | P9WHR9 | inhibition, % at 5.96 µM | 320,000 compounds, 0.048% hits | AID 2606; in the data active = inhibition above about 38%;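 also: extracellular domain of Rv3671c used as enzyme; 0% = enzyme with DMSO and 100% = no enzyme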
UGM FP inh: inhibitors of M. tuberculosis UDP-galactopyranose mutase | 320,000 compounds, 0.06% hits | purified UGM, fluorescence polarization probe displacement | AID 504406 | inhibition, % at 10 µM; in the data active = inhibition above about 10%, passing the limit was not always enough
Target sequence (P9WIQ1 whole entry, looked up): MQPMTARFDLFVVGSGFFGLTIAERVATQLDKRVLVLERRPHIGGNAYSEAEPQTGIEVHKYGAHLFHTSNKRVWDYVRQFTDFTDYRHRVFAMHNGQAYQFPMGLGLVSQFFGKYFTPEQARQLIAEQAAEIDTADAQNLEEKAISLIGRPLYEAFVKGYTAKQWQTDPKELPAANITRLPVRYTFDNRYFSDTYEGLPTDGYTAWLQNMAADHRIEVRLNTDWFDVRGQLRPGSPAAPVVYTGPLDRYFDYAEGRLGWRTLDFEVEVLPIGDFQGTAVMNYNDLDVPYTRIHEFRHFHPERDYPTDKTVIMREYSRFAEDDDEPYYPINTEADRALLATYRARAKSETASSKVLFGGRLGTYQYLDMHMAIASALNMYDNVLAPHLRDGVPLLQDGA
Mtb betalactam: beta-lactam sensitization of Mtb H37Rv; 330,000 compounds, 0.27% hits; M. tuberculosis H37Rv growth with meropenem, percent inhibition; inhibition, % at 25 µM;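 also: growth measured after seven days incubation then overnight dye step; 0% = bacteria only wells and 100% = bacteria with antibiotic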
Vc quorum ag-2: induces V. cholerae light production without autoinducers; shares compounds with Vc quorum ag-1; V. cholerae BH1578 lux reporter, luminescence, 6 h; activation, % at 50 µM; 620 tested, under 10 active
HeLa 24h tox: kills HeLa cells within 24 hours | AID 624140 | 25 tested, under 10 active | activity change, negative = cytotoxicity, % at 35 µM | HeLa viability, CellTiter-Glo ATP luminescence | shares compounds with Vc quorum ag-1;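 active = signal drop with fitted half-maximal concentration at or below twice the highest valid dose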
Active calls of the source: *. An excerpt weighted towards active compounds, which were near 0.76% of everything screened. Unless noted, no rule for the calls is given here.

`O=C(Cn1ccc(NC(=O)OCc2ccccc2)nc1=O)NCC1CCCO1` (stereo not drawn) gave FadD28 FP inh -1, PrP UTR inh 0, Vc quorum ag-1 inactive, Rv3671c inh 2, UGM FP inh 1 and Mtb betalactam -2.
Screening COC(=O)[C@H]1C[C@H](C(=O)O)[C@@H](C)C1(C)C returned FadD28 FP inh 1, PrP UTR inh -14, Vc quorum ag-1 25, Rv3671c inh 0, UGM FP inh -1, Mtb betalactam 4 and Vc quorum ag-2 0.
For CC(C)[C@H](NC(=O)c1ccccc1F)C(=O)OCC(=O)NC1CC1 the results were PrP UTR inh 11, Vc quorum ag-1 20*, Rv3671c inh -1, UGM FP inh -1, Mtb betalactam 2 and Vc quorum ag-2 0.
CCOC(=O)CSc1nc(N)c(C#N)c(-c2cccs2)c1C#N was read as FadD28 FP inh -1, PrP UTR inh -2, Vc quorum ag-1 44*, Rv3671c inh -17, UGM FP inh -2, Mtb betalactam 100 and Vc quorum ag-2 0.
`COc1cc2oc(=O)c3c(c2cc1OCC(=O)c1c(C)n(C)c2ccccc12)CCCC3` gave FadD28 FP inh -1, PrP UTR inh -9, Vc quorum ag-1 0, Rv3671c inh -1, UGM FP inh 0 and Mtb betalactam 2.
For COCCSc1ccccc1C(=O)Nc1nnc(COC)s1 the results were FadD28 FP inh 1, PrP UTR inh -14, Vc quorum ag-1 12, Rv3671c inh 3, UGM FP inh 1, Mtb betalactam 20 and Vc quorum ag-2 0.
Screening CS(=O)(=O)c1ccc2nc(NC(=O)c3ccc(NS(=O)(=O)c4ccc(F)c(F)c4)cc3)sc2c1 returned FadD28 FP inh 2, PrP UTR inh -13, Vc quorum ag-1 inactive, Rv3671c inh -89, UGM FP inh 0 and Mtb betalactam 0.
For CCCOC(=O)Nc1sc2c(c1C(N)=O)CCCC2 the results were FadD28 FP inh -2, PrP UTR inh -14, Vc quorum ag-1 inactive, Rv3671c inh -9, UGM FP inh -1 and Mtb betalactam -1.
For Cn1c2ccccc2c2cc(/C=N/NC(=O)c3ccc(O)cc3O)ccc21 the results were FadD28 FP inh -3, PrP UTR inh -35, Vc quorum ag-1 -1, Rv3671c inh 25, UGM FP inh 0 and Mtb betalactam 15.
`O=C(NCCCn1ccnc1)c1cccc(S(=O)(=O)NCc2ccccc2)c1` gave FadD28 FP inh 1, PrP UTR inh -11, Vc quorum ag-1 1, Rv3671c inh -3, UGM FP inh 4 and Mtb betalactam -2.
For O=C(Nc1ccc(Br)cc1F)C1CCCN(S(=O)(=O)c2cnc[nH]2)C1 (stereo not drawn) the results were FadD28 FP inh -2, PrP UTR inh -10, Vc quorum ag-1 0, Rv3671c inh 1, UGM FP inh -1 and Mtb betalactam 1.
COc1cc(/C=N/O)ccc1OCc1ccc(Cl)cc1 was read as Rv3671c inh -8, UGM FP inh 1 and Mtb betalactam 62.
COCCOC(=O)c1[nH]c2c(c1C)C(=O)CC(c1cccs1)C2 (stereo not drawn) was read as FadD28 FP inh -3, PrP UTR inh -13 and Vc quorum ag-1 0.
Screening CCCNC(=O)Cc1ccsc1 returned FadD28 FP inh -3, PrP UTR inh -20, Vc quorum ag-1 12, Rv3671c inh 1, UGM FP inh -3, Mtb betalactam -2 and Vc quorum ag-2 0.
For O=C(O)CSc1nnc(-c2ccc3c(c2)OCO3)o1 the results were FadD28 FP inh 0, PrP UTR inh -7, Vc quorum ag-1 -2, Rv3671c inh 3, UGM FP inh 3 and Mtb betalactam -8.
Screening Cc1ncc(S(=O)(=O)c2ccccc2)c(-c2ccc(Cl)cc2Cl)n1 returned FadD28 FP inh 0, PrP UTR inh -13, Vc quorum ag-1 17*, Rv3671c inh -9, UGM FP inh -3, Mtb betalactam -4 and Vc quorum ag-2 0.
For Cc1cc(OC(F)F)ccc1NC(=S)NCCc1ccccc1 the results were FadD28 FP inh -3, PrP UTR inh -14, Vc quorum ag-1 12, Rv3671c inh -3, UGM FP inh 2, Mtb betalactam -5 and Vc quorum ag-2 0.
For COc1ccccc1CCN1CCCC(CN(C)C(=O)c2ccco2)C1 (stereo not drawn) the results were FadD28 FP inh -2, PrP UTR inh -6, Vc quorum ag-1 14, Rv3671c inh 6, UGM FP inh -1, Mtb betalactam 3 and Vc quorum ag-2 0.
For Cn1/c(=N/N=C/c2ccccn2)sc2ccccc21 the results were FadD28 FP inh -3, PrP UTR inh -83 and Vc quorum ag-1 0.
For CCOC(=O)c1c(NC(=O)COC(=O)Cc2c[nH]c3ccccc23)sc(C(=O)N(C)C)c1C the results were FadD28 FP inh -1, PrP UTR inh -7, Vc quorum ag-1 12, Rv3671c inh -14, UGM FP inh 3, Mtb betalactam 0 and Vc quorum ag-2 0.
For Cc1nn(Cc2c(Cl)cccc2Cl)c(C)c1NC(=O)CCCn1nc(C)c([N+](=O)[O-])c1C the results were FadD28 FP inh -2, PrP UTR inh -8, Vc quorum ag-1 -1, Rv3671c inh 5, UGM FP inh 7 and Mtb betalactam 8.
Screening O=C(CNC(=O)c1ccc2c(c1)OCO2)N/N=C/c1cc(Br)ccc1O returned FadD28 FP inh -2, PrP UTR inh -12, Vc quorum ag-1 -1, Rv3671c inh 1, UGM FP inh -1 and Mtb betalactam -1.
For CCc1ccc2c(c1)c1nnc(NN)nc1n2CC the results were FadD28 FP inh -2, PrP UTR inh -10, Vc quorum ag-1 135*, Rv3671c inh -8, UGM FP inh 3, Mtb betalactam inconclusive and Vc quorum ag-2 106.
COc1ccc(C(O)c2nc3ccccc3s2)cc1 (stereo not drawn) was read as Rv3671c inh 4, UGM FP inh 0 and Mtb betalactam 1.
`COc1ccc(OCCOC(=O)c2cccs2)cc1` gave FadD28 FP inh 0, PrP UTR inh -75, Vc quorum ag-1 524*, Rv3671c inh -5, UGM FP inh -1, Mtb betalactam 80 and Vc quorum ag-2 152.
For O=C(COC(=O)C1CC1)Nc1ccc(Oc2ccccc2)cc1 the results were FadD28 FP inh -2, PrP UTR inh -15, Vc quorum ag-1 0, Rv3671c inh 4, UGM FP inh 1 and Mtb betalactam 88.
Fc1cc(F)c(F)c(SCn2cc(Br)cn2)c1F was read as FadD28 FP inh 1, PrP UTR inh -8 and Vc quorum ag-1 -2.
`CN(C(=O)COC(=O)c1ccc(S(=O)(=O)N2CCCCCC2)cc1)c1ccccc1` gave FadD28 FP inh 0 and Vc quorum ag-1 -1.
